These results are taken from PubChem BioAssay (NCI).

Some test systems named below: SR leukemia; RPMI-8226 leukemia; OVCAR-8 ovarian; OVCAR-5 ovarian; OVCAR-4 ovarian; SK-OV-3 ovarian; IGROV1 ovarian; OVCAR-3 ovarian; HS 578T breast; NCI/ADR-RES ovarian.
Common to all, as to experiment: NCI-60 one-dose screen, 48 h (100 = growth as untreated, 0 = no growth, -100 = all killed)
Common to all, as to details: 10 µM unless noted

This is part of a sample that, as a whole, favours compounds with a hit. Of some 83,000 tested, about 20% had one in any assay.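 Values shown are percent growth following 48 h exposure of cells in 96-well plates to a single concentration of compound; below 10 was considered active.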 A number with no mark means an inactive call. Activity calls are given as the source filed them.

With `O=S(=O)(c1ccccc1)N1CCCc2ccccc21`, the growth was 103% in the assay on SR leukemia; 93.1% with RPMI-8226 leukemia; 99% in the assay with OVCAR-8 ovarian; 103% in the assay on OVCAR-5 ovarian; 113% in the assay with OVCAR-4 ovarian; 105% in the assay with SK-OV-3 ovarian. The growth with IGROV1 ovarian is 99.5%; in the assay with OVCAR-3 ovarian, 102%; with HS 578T breast it was 93.2%; with NCI/ADR-RES ovarian it was 107%.

On to `CC(C)NC(=O)N1C(=O)CCC1NNC(=O)c1ccc([N+](=O)[O-])cc1` (stereo not given), for which the growth in the assay with SR leukemia is 94.9%; in the assay on RPMI-8226 leukemia, 110%; in the assay with OVCAR-8 ovarian, 111%; in the assay with OVCAR-5 ovarian, 103%; in the assay on OVCAR-4 ovarian, 97.9%; with SK-OV-3 ovarian, 113%. For the same compound, the growth with IGROV1 ovarian was 104%; with OVCAR-3 ovarian it was 105%; with HS 578T breast, 117%; with NCI/ADR-RES ovarian it was 95%.

For the compound `COc1ccc(C2CC(c3cccc(Nc4ccncc4)c3)=NN2c2cc(Cl)cc(Cl)c2)cc1` (stereo not given), the growth with SR leukemia was 2.77% (active); in the assay with RPMI-8226 leukemia, 14.9%; in the assay with OVCAR-8 ovarian, -31.8% (active); in the assay on OVCAR-5 ovarian, 82.5%; in the assay on OVCAR-4 ovarian, 28.2%; with SK-OV-3 ovarian, 75%. Besides, the growth is 17.3% in the assay on IGROV1 ovarian, 49% in the assay on OVCAR-3 ovarian, 56.7% in the assay on HS 578T breast and 66.8% with NCI/ADR-RES ovarian.

`O=S(=O)(NCCCNc1nccc(-c2c(-c3ccccc3)nc3occn23)n1)c1ccc(Cl)cc1`: the growth is 60.9% in the assay on SR leukemia; 71.2% in the assay with RPMI-8226 leukemia; 74.4% in the assay with OVCAR-8 ovarian; 127% with OVCAR-5 ovarian; 103% in the assay with OVCAR-4 ovarian; 83% in the assay on SK-OV-3 ovarian. The growth is 75.7% in the assay on IGROV1 ovarian, 104% with OVCAR-3 ovarian, 96.7% in the assay on HS 578T breast and 87.8% with NCI/ADR-RES ovarian.

For the compound `O=C(CN1CCOCC1)Nc1ccc2ncnc(Nc3ccc(OCc4cccc(F)c4)c(Cl)c3)c2c1`, the growth was 64.3% in the assay with SR leukemia; 44.7% in the assay with RPMI-8226 leukemia; 63.1% in the assay with OVCAR-8 ovarian; 69.2% in the assay with OVCAR-5 ovarian; 72% in the assay on OVCAR-4 ovarian; 6.86% (active) in the assay with SK-OV-3 ovarian. Further, the growth with IGROV1 ovarian is 23.2%; with OVCAR-3 ovarian it was 58%; in the assay on HS 578T breast, 100%; in the assay on NCI/ADR-RES ovarian, 44.7%.

Take `CCn1ccnc1C(=O)/C=C/c1ccc(CC(=O)Nc2ccc(F)cc2)cc1`: the growth in the assay with SR leukemia is 14.8%; in the assay with RPMI-8226 leukemia, 2.37% (active); with OVCAR-8 ovarian it was -2.13% (active); in the assay on OVCAR-5 ovarian, 44.5%; with OVCAR-4 ovarian, 35.4%; with SK-OV-3 ovarian, 86.6%. Further, the growth in the assay on IGROV1 ovarian is 32.3%; in the assay on OVCAR-3 ovarian, -4.68% (active); with HS 578T breast it was 52.5%; with NCI/ADR-RES ovarian it was 4.48% (active).

For the compound `O=C1Nc2c(ccc(Cl)c2Cl)/C1=C/c1ccc([N+](=O)[O-])cc1`, the growth in the assay on SR leukemia is 69.7%; in the assay with RPMI-8226 leukemia, 90.1%; in the assay on OVCAR-8 ovarian, 95.1%; with OVCAR-5 ovarian, 98.1%; in the assay with OVCAR-4 ovarian, 100%; with SK-OV-3 ovarian, 93.8%. Further, the growth was 98.6% with IGROV1 ovarian, 108% with OVCAR-3 ovarian, 100% with HS 578T breast and 93.9% with NCI/ADR-RES ovarian.

As for `COc1cc(/C=N/NC(=O)c2ccccc2Nc2cccc(C(F)(F)F)c2)ccc1O`, the growth was -66.4% (active) in the assay with SR leukemia; 78.3% with RPMI-8226 leukemia; 93.9% in the assay on OVCAR-8 ovarian; 89.2% in the assay on OVCAR-5 ovarian; 50% in the assay on OVCAR-4 ovarian; 69.6% in the assay with SK-OV-3 ovarian. For the same compound, the growth is 111% in the assay on IGROV1 ovarian, 80.6% in the assay on OVCAR-3 ovarian, 106% in the assay with HS 578T breast and 75.4% with NCI/ADR-RES ovarian.

With `CC(=O)OCC(=O)[C@@]1(O)CC[C@H]2[C@@H]3CC(=C(Br)Br)C4=CC(=O)CC[C@]4(C)[C@H]3C(=O)C[C@@]21C`, the growth with SR leukemia is 115%; with RPMI-8226 leukemia, 87%; in the assay on OVCAR-8 ovarian it was 92.9%; in the assay with OVCAR-5 ovarian it was 102%; in the assay on OVCAR-4 ovarian, 96.1%; in the assay with SK-OV-3 ovarian, 72.9%. The growth in the assay with IGROV1 ovarian is 96%; in the assay on OVCAR-3 ovarian it was 98.6%; with HS 578T breast it was 90.8%; in the assay with NCI/ADR-RES ovarian, 89.5%.

In the case of `COc1cc(NCC(O)CN(CC(C)C)CC(C)C)c2nc(C)ccc2c1` (stereo not given), the growth with SR leukemia was 102%; in the assay on RPMI-8226 leukemia, 99.4%; in the assay on OVCAR-8 ovarian, 87.2%; in the assay on OVCAR-5 ovarian, 122%; with OVCAR-4 ovarian, 40.2%; in the assay on SK-OV-3 ovarian, 75.2%. For the same compound, the growth in the assay on IGROV1 ovarian was 86.9%; in the assay on OVCAR-3 ovarian it was 53.2%; in the assay with HS 578T breast it was 85.1%; with NCI/ADR-RES ovarian it was 92%.

In the case of `CC(O)(CO)c1ccccc1` (stereo not given), the growth in the assay with SR leukemia is 112%; in the assay on RPMI-8226 leukemia it was 113%; in the assay with OVCAR-8 ovarian, 100%; with OVCAR-5 ovarian, 94.9%; in the assay on OVCAR-4 ovarian it was 103%; in the assay on SK-OV-3 ovarian, 106%. In addition, the growth in the assay with IGROV1 ovarian was 97.2%; with OVCAR-3 ovarian, 112%; in the assay on HS 578T breast, 100%; with NCI/ADR-RES ovarian it was 103%.

On to `CN(C)C(C(N)=O)c1ccc(Cl)cc1` (stereo not given), for which the growth in the assay with SR leukemia was 98.5%; in the assay on RPMI-8226 leukemia, 107%; with OVCAR-8 ovarian, 101%; in the assay on OVCAR-5 ovarian, 95.9%; in the assay with OVCAR-4 ovarian, 102%; in the assay on SK-OV-3 ovarian, 98.5%. Moreover, the growth in the assay with IGROV1 ovarian was 103%; in the assay on OVCAR-3 ovarian it was 112%; in the assay with HS 578T breast, 103%; in the assay with NCI/ADR-RES ovarian, 106%.

Regarding `Clc1ccc(C2CC(c3cccc(Nc4ccncc4)c3)=NN2c2ccc(Cl)cc2)cc1` (stereo not given), the growth in the assay on SR leukemia is 2.85% (active); with RPMI-8226 leukemia, 0.298% (active); in the assay with OVCAR-8 ovarian, -38.9% (active); in the assay with OVCAR-5 ovarian it was 65.4%; with OVCAR-4 ovarian, -14.5% (active); in the assay on SK-OV-3 ovarian, 83.7%. The growth was 7.44% (active) with IGROV1 ovarian, 31% with OVCAR-3 ovarian, 54% with HS 578T breast and 11.2% in the assay with NCI/ADR-RES ovarian.

For `CN1CCN(C(=O)OCc2nc3c(N4CCOCC4)nc(-c4ccccc4)nc3n2C)CC1`, the growth is 2.5% (active) in the assay on SR leukemia; -28.7% (active) in the assay with RPMI-8226 leukemia; 4.37% (active) with OVCAR-8 ovarian; -86.1% (active) with OVCAR-5 ovarian; -86.4% (active) in the assay on OVCAR-4 ovarian; 61.5% in the assay with SK-OV-3 ovarian. Moreover, the growth in the assay on IGROV1 ovarian was -96.3% (active); in the assay with OVCAR-3 ovarian, -81.9% (active); with HS 578T breast it was -22% (active); in the assay with NCI/ADR-RES ovarian, -16.2% (active).
